From PubChem
Sampled rows, rich in hits. Any-hit rate of the full collection: about 3.5%.
MITF primary: MITF inhibitors, primary screen, biochemical, AlphaScreen, human. AlphaScreen MITF homodimerization, bead proximity signal. actives 0.91% (n = 650,000). Microphthalmia-associated transcription factor (Homo sapiens), O75030. inhibition, % at 2.6 µM; in the data active means inhibition above about 50%;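 further: 0% = vehicle wells with protein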
TEAD-YAP block: TEAD-YAP interaction inhibition, primary screen, TEAD-YAP interaction inhibitor project, luminescence, HEK-TIYL cells. TEAD-Gal4/YAP UAS-luciferase luminescence. inhibition, % at 9.12 µM. actives 1.4% (n = 640,000). AID 1259422, 2018; in the data active means inhibition above about 32%;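 further: 0% = median of test compound wells and 100% = reference inhibitor wells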
FBW7 activator: FBW7 E3 ligase activators, primary screen, biochemical, AlphaScreen, human; F-box/WD repeat-containing protein 7 (Homo sapiens), Q969H0; AlphaScreen FBW7–phospho-cyclin E peptide binding, activator screen; normalized activity (activation), % at 26.1 µM; actives 0.13% (n = 650,000); in the data active means normalized activity above about 1.9%;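 further: purified mutant Fbw7 with reduced substrate affinity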
Target sequence (Q969H0 whole entry, looked up): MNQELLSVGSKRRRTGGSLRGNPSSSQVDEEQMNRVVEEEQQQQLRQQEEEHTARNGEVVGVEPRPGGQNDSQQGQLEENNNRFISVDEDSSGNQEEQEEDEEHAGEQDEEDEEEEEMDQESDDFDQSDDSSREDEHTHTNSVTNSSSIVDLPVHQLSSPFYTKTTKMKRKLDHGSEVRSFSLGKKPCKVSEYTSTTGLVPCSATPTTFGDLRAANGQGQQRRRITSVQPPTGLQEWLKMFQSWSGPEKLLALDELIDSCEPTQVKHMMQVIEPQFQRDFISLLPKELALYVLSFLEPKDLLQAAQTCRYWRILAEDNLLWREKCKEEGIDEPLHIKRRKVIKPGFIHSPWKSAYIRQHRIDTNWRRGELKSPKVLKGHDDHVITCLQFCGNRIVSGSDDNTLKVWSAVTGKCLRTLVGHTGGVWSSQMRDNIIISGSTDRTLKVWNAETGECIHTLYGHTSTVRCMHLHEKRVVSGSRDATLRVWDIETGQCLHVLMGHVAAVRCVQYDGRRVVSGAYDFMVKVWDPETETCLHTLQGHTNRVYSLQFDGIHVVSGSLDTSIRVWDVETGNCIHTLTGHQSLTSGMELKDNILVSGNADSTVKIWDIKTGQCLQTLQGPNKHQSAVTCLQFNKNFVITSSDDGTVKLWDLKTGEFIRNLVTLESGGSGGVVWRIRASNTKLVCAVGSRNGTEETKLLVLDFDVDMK
GPR151 ag: activators of human GPR151, primary screen, cell-based, PathHunter beta-arrestin, luminescence; G-protein coupled receptor 151 (Homo sapiens), Q8TDV0; PathHunter beta-arrestin GPR151 cells; activation, % at 11.2 µM; actives 1% (n = 650,000); AID 1508602, 2020; in the data active means activation above about 4.9%;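 further: 0% = median of compound wells and 100% = cells with positive control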
MITF confirm: MITF inhibitors, retest of hits, confirmation, biochemical, AlphaScreen, triplicate | shares compounds with MITF primary | AlphaScreen MITF homodimerization, biotin/His-MITF beads | inhibition, % at 2.6 µM | actives 16% (n = 4,700) | AID 1259372, 2018;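 active means inhibition above a cutoff derived from the DMSO control wells, cut at about 28% in these data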;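 further: 0% = MITF dimer wells with DMSO only; inhibitors lower the bead chemiluminescence by keeping MITF from dimerizing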
AlphaScreen DR: AlphaScreen optical interference compounds, dose response, counter-screen, biochemical, HTS; shares compounds with MITF primary; AlphaScreen optical interference counterscreen, cell-free; IC50, µM; actives 6% (n = 480); AID 1259373, 2018; call rule not given here
AlphaScreen intf2: AlphaScreen optical interference compounds, counter-screen for MITF inhibitor project, biochemical, triplicate; shares compounds with MITF primary; LysRS AlphaScreen counterscreen, signal interference; inhibition, % at 2.6 µM; actives 7.6% (n = 4,700);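 active means inhibition above a cutoff derived from the DMSO control wells, cut at about 30% in these data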
Active calls of the source: *.

Screening O=C(O)c1cc(S(=O)(=O)Nc2ccncc2)ccc1O returned MITF primary 66*, TEAD-YAP block 4, FBW7 activator 0, GPR151 ag 1, MITF confirm 43*, AlphaScreen DR >7.1 and AlphaScreen intf2 9.
For CN1CCCN(Cc2c(F)cccc2F)CC1 the results were MITF primary 78*, TEAD-YAP block 0, FBW7 activator 1, GPR151 ag 0, MITF confirm -9 and AlphaScreen intf2 -7.
Screening CCN(CC)S(=O)(=O)c1cc(C(=O)Nc2ccc(Br)cc2)ccc1F returned MITF primary -3, TEAD-YAP block 8, FBW7 activator 0 and GPR151 ag 1.
`C=C(C)CNC(=S)Nc1sc2c(c1C(=O)OCC)CC(C)(C)OC2` gave MITF primary -25, TEAD-YAP block 7, FBW7 activator 0 and GPR151 ag 0.
For C=CCOC(=O)C1=C(C)NC2=C(C(=O)CCC2)C1c1cccc(Cl)c1Cl (stereo not given) the results were MITF primary 11, TEAD-YAP block 3, FBW7 activator 1 and GPR151 ag 0.
For COc1ccc(NC(=O)CN(C)CC(=O)Nc2cccc(C(C)=O)c2)cc1 the results were MITF primary 58*, TEAD-YAP block 1, FBW7 activator 0, GPR151 ag 1, MITF confirm -1 and AlphaScreen intf2 5.
`O=[N+]([O-])c1ccc(CN2CCN(c3ccc(Cl)cc3)CC2)o1` gave MITF primary 59*, TEAD-YAP block 7, FBW7 activator 1, GPR151 ag 4, MITF confirm 16 and AlphaScreen intf2 12.
CCN(CC)C(=O)CN1CCN(c2ncccn2)CC1 was read as MITF primary 56*, TEAD-YAP block 0, FBW7 activator 0, GPR151 ag 1, MITF confirm 18 and AlphaScreen intf2 10.
Screening O=c1[nH]c(CNCCN2CCOCC2)nc2sc3c(c12)CCC3 returned MITF primary 105*, TEAD-YAP block 2, FBW7 activator -1, GPR151 ag -1, MITF confirm 19 and AlphaScreen intf2 100*.
Screening CCN(CC)C(=O)C1CCCN(c2nc(NCCOc3ccccc3)c3ncn(Cc4ccc(C(F)(F)F)cc4)c3n2)C1 (stereo not given) returned MITF primary 10, TEAD-YAP block 0, FBW7 activator 0 and GPR151 ag 0.
For CCC(C)NC(=O)c1ccc(C)cc1C (stereo not given) the results were MITF primary -6, TEAD-YAP block -2, FBW7 activator 0 and GPR151 ag -1.
`CN(Cc1nc2ccccc2[nH]1)C(=O)CCc1nnc(-c2ccccc2)o1` gave MITF primary 6, TEAD-YAP block -9, FBW7 activator 0 and GPR151 ag 0.
O=S(=O)(c1ccc(Cl)cc1)N1CCN(Cc2ccccc2C(F)(F)F)CC1 was read as MITF primary -2, TEAD-YAP block -13, FBW7 activator 0 and GPR151 ag 0.
For NNC(=O)c1cc(-c2ccc(Cl)cc2)n[nH]1 the results were MITF primary 56*, TEAD-YAP block -12, FBW7 activator 0, GPR151 ag 1, MITF confirm -2 and AlphaScreen intf2 -3.
COc1ccc(C)cc1NC(=O)c1sc2nc3n(c(=O)c2c1C)CCCC3 was read as MITF primary -1, TEAD-YAP block 0, FBW7 activator 0 and GPR151 ag 2.
`NCCCNc1c2c(nc3cc(-c4cccc(F)c4)nn13)CCC2` gave MITF primary -5, TEAD-YAP block -6, FBW7 activator 0 and GPR151 ag 0.
For CC(=O)c1cccc(NC(=O)Nc2ccccc2)c1 the results were MITF primary 0, TEAD-YAP block -25, FBW7 activator 0 and GPR151 ag -1.
